Consider 40 sequences from the supplement of paper PMC10681739.

In this assay the target is T1, ETS1 (UniProt P14921).
T1 sequence: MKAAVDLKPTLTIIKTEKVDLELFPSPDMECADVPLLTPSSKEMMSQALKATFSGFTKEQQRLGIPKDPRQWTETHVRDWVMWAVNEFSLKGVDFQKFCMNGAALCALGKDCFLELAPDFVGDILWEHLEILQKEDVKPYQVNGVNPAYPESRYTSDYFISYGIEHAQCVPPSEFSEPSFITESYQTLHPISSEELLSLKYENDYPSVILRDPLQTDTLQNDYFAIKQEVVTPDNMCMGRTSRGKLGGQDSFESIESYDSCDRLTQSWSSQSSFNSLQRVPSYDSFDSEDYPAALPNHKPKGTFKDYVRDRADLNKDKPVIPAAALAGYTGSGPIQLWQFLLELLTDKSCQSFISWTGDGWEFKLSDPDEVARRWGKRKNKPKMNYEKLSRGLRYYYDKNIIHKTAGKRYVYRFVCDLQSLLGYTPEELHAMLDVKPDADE
The assay can be described thus: ETS1 binding intensity (PBM fluorescence), ETS1 alone (arbitrary fluorescence units); higher = stronger binding. As to conditions: ETS1 concentration 1 nM; RUNX1 concentration 0 nM. How it is done: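 Cooperative genomic-context PBM: 36-bp genomic probes with neighbouring ETS1 and RUNX1 sites, double-stranded on Agilent 4x180k arrays. Full-length recombinant human ETS1 (1 nM) was incubated alone or with RUNX1 (25 nM) and detected with anti-ETS1 antibody plus Alexa488 secondary. Value is the median fluorescence intensity over 4 replicate spots; the ETS1+RUNX1 data were normalised to the ETS1-only data using probes without RUNX1 sites. The 36-bp variable region sits on the array probe with constant linker/primer flanks that are not printed.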
Take GCCCCCGGAAGCTGTCGCCCCGTGCGGTGTGTGCTG: the ETS1 binding intensity was determined as 1600.

As for GAGGCGTTTCCGCCTCCTTTTCGCGGTTGCCTTCTC, the ETS1 binding intensity was determined as 639.

The sequence CTCCTGTTCCGGCTCAAAGGGAAACCGCTGCTTTTC showed an ETS1 binding intensity of 605.

The sequence GTGCAGGCCGGAAGGAAAAGGGTTGTGGGGCTCATT returned an ETS1 binding intensity of 1180.

For the sequence CAGGCCTGTGATTTCCTCTGAGTGGTTTTCTTGGCC, the ETS1 binding intensity was found to be 465.

CTGTCCCTAGCAGGATGTGGTTTGCACATTGCTGCT showed an ETS1 binding intensity of 3220.

On to CGACGTCACTTCCGCTGGTTCAAGCACCGCGAGACT, for which the ETS1 binding intensity was 1900.

CAGCGGCCGTCGCGGGAAGTGCGGTCGCCGCGGCCA displayed an ETS1 binding intensity of 500.

With AGCCACGGACTTCCGCCTACAGGTCGCCGCAGGTCC, the ETS1 binding intensity was determined as 701.

As to GGCCGGGGGCAGGAAGCTGCGGCGCTGGCTCCCCCC, the ETS1 binding intensity came out at 2510.

CTGCACAGGGAAGTGAGTGTCGAGCTCACCGCACCG had an ETS1 binding intensity of 383.

Consider GGGGGAATGTAGGAAGTATCATCGCCCACAAGAAAG, for which the ETS1 binding intensity turned out to be 644.

In turn, GCAGGACTTCCTGTGTTGTGCTAACCTCAAATTACA came in with an ETS1 binding intensity of 975.

On to CCTGTTCCGGGCTCCGTACACCCAGGCCCGCAGCTG, for which the ETS1 binding intensity stood at 550.

Take CAGAACGGTCCCCGGAACACTGCGGTTCCCGCCTGG: the ETS1 binding intensity amounted to 357.

For TCACCTCATCACAGGAAACCGCGAGCACCTCCTCCT, the ETS1 binding intensity came to 2180.

TCCCTCCTTCCGCTCTGGTTTTGTGGTTGCTTGCTG gave an ETS1 binding intensity of 902.

The sequence TTACAGGGGCCGGAAGTGGCCTGCGGGCGGAGAAGT gave an ETS1 binding intensity of 21200.

For the sequence AATCATCAGGGAAATGCAAATCAAAACCACAATCAG, the ETS1 binding intensity was determined as 547.

Turning to CAGAGGACAGGATGCCAACCCCAAAACCGCAGCGAC, the ETS1 binding intensity is 733.

TCTAGTTCTGGTTTCCGGACCGCATTCGGAACTAGA showed an ETS1 binding intensity of 1000.

Take AACACCACTTCCTACTGTGAAACCACACTGTATTTG: the ETS1 binding intensity worked out at 456.

Regarding CACTTCCTGCCCTCTTCCACTTTCAAAACCACATCA, the ETS1 binding intensity stood at 869.

CTCTGAAGGAAGTGATGTTAGACGGCTGTGGGTGGT yielded an ETS1 binding intensity of 545.

AGGTCTCCGGAAGTGGGTCTGCGGCGCGCGGGATGC had an ETS1 binding intensity of 6040.

For the sequence GACAGCAACTCCACTTCCTGTGGGCGAGGGCCCTGT, the ETS1 binding intensity was found to be 1850.

TGGGATTCTCACTTCCGATCAGCGGTCCTGAACCCG had an ETS1 binding intensity of 707.

For the sequence GACTATGTGCTTCCGGTCTCCAATACCGCAGGAGGG, the ETS1 binding intensity is 4950.

On to ACACCGCTCAGGAAGACAAAGCCACACCTCACACCG, for which the ETS1 binding intensity was 457.

As to AAATCCACTCAGAGGAAACCACAGGCCTGGCCCAGC, the ETS1 binding intensity stood at 365.

For GCCGATGAGGAAGTGAGGGCCAACCACACTGCTCAG, the ETS1 binding intensity was 544.

In turn, GTGACGGATATCCACCGGGCCCTGTGGTTTCCAACA returned an ETS1 binding intensity of 394.

For TTACGTTAAGGAGGAAACTCTGTGGTTAAACTGTAG, the ETS1 binding intensity amounted to 597.

In the case of GCACGCGCCGGGCGGAACCCACAGGCCTGGAAGCGA, the ETS1 binding intensity amounted to 537.

AGGCAGCACAGGAAGTTATAACCACATGTACACTTG registered an ETS1 binding intensity of 3790.

AGCTCCACCGGAAACGGCCTGGCCGCAGCCAATCAG gave an ETS1 binding intensity of 7110.

CCTGCCTGACCGGAAGTGCCCGCAACCCCACCGACC returned an ETS1 binding intensity of 20600.

For the sequence TGCTTCTGAGGAAGTGATCTGTGGTCAAAGAAAGAA, the ETS1 binding intensity was found to be 747.

CACCAGGACGCAACAGGAAACCACAAAGGCCTGAGA registered an ETS1 binding intensity of 2390.

The sequence AACATTACGGAAGTTTCTCTACCCATGCGGTGTCTC showed an ETS1 binding intensity of 521.
